Source: PubChem BioAssay
Records with an inconclusive call do not appear. Activity calls are given as the source filed them. Cut-off read from the data, not from the text of the source, unless noted: active = inhibition above about 30%; inactive = the rest.

What was measured:
[1] = Her2 expression decrease, cell viability multiplex – SKBR3 breast tumor cells, AlphaScreen, ATP viability, primary screen (AID 461;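 active = Her2 level under about 52% in both replicate screens, with viability over 70% of control, limit read from the data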;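 for Her2 level: lower value means less Her2 protein in the cells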;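 for viability: percent of carrier control wells set as 100% viability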); conditions: SKBR3 Her2 protein level, 18-24 h, measured here: SKBR3 viability, ATP luminescence, at 10 µM
[2] = target: Receptor tyrosine-protein kinase erbB-2 (Homo sapiens) (UniProt P04626); assay: as above; conditions: 18-24 h, at 10 µM, stronger effect = lower value
Receptor tyrosine-protein kinase erbB-2 (Homo sapiens), sequence (P04626 whole entry, looked up): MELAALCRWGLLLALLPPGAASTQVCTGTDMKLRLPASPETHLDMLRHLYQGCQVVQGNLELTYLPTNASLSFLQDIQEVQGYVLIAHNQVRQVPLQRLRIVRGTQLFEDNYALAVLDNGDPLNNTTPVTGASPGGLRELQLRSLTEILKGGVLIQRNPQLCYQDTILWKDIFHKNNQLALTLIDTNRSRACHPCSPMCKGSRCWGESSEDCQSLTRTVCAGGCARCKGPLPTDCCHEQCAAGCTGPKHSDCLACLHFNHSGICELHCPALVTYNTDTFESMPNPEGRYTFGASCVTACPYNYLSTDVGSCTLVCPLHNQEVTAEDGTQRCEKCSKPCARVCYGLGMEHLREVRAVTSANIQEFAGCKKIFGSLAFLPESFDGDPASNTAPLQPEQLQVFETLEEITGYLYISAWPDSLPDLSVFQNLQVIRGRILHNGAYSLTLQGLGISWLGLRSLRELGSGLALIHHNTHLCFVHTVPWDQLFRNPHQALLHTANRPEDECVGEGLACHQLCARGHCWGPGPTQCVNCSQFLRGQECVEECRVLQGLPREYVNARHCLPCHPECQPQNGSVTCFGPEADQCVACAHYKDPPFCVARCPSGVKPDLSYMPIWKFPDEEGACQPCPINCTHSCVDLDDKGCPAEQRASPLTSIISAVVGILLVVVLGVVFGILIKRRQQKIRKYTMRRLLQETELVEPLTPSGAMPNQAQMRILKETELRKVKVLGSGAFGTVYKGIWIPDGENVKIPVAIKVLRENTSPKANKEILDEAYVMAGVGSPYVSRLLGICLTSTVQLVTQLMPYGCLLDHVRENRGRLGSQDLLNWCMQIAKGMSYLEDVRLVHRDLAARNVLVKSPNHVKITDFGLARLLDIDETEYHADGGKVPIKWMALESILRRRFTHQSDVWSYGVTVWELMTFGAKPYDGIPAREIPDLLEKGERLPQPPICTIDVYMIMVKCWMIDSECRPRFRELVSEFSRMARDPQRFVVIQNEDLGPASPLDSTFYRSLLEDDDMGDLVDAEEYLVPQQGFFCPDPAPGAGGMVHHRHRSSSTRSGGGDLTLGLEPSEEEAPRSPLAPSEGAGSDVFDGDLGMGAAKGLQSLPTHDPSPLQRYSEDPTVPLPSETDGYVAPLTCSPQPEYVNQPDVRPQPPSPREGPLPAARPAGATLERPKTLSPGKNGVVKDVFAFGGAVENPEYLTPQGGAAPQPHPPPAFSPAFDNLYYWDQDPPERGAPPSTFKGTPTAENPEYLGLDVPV

[3] = reduced viability of SK-BR-3 breast cancer cells – cell-based, 24 h, human, pilot screen (AID 572;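 active = viability at or below 10% of carrier control in both of two separate runs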;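 note: compound exposure lasted between 18 and 24 h rather than exactly 24 h; 100% = carrier-treated control wells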); conditions: SK-BR-3 viability, CellTiter-Glo luminescence, at 10 µM, stronger effect = lower value
[4] = HUVEC growth inhibition – cell-based, human, primary screen (AID 575;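 active = viability at or below 30% in both replicate assays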;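 note: 100% = median of untreated cell wells with 0.1% DMSO on each plate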); conditions: HUVEC proliferation, CellTiter-Glo luminescence, 72 h; at 10 µM; stronger effect = lower value
[5] = H69AR cell proliferation blockers – human, duplicate replicates, primary screen (AID 580;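 active = viability at or under a set limit in both replicates, limit being median viability minus 3 SD, cut at about 48% in these data, passing the limit was not always enough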;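 note: 100% = mean luminescence of untreated wells and 0% = no signal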); conditions: H69AR lung tumor cells viability, ATP luminescence, 72 h; at 10 µM; stronger effect = lower value
[6] = MRP1 drug-resistance reversers in H69AR cells – cell-based, doxorubicin co-treatment, pilot screen (AID 601;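 active = viability loss from added drug above about 55%, and viability with drug at most 40%, in both replicates, limit read from the data, passing the limit was not always enough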); conditions: CellTiter-Glo, 72 h, at 10 µM; for differential viability (reversal): stronger effect = higher value
[7] = yeast transport mutant growth inhibition pilot in 384-well plates, post-Golgi transport modulator project (AID 636; in the data active = inhibition above about 31%); conditions: absorbance 615 nm, about 18 h, stronger effect = higher value
[8] = growth suppression of yeast trafficking mutant, preliminary HTS, modulators of trafficking downstream of Golgi apparatus project, 1536-format plate, OD 615 nm (AID 637); conditions: yeast transport mutant growth, absorbance 615 nm, 18 h; stronger effect = higher value
[9] = S. cerevisiae growth inhibition in permissive medium (OD615), pilot counter-assay for S. cerevisiae lifespan shortening project, permissive growth control (AID 705;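 active = growth inhibition above 25% in both replicates, a cutoff set 3 SD above the mean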); conditions: OD615, 24 h, at 10 µM, stronger effect = higher value
[10] = S. cerevisiae growth inhibition in restrictive medium, OD615, pilot screen, restrictive growth control, yeast lifespan reduction project (AID 706;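 active = growth inhibition above a set limit, 3 SD over mean compound inhibition, in both replicates, cut at about 43% in these data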;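 note: modified DeaD lifespan yeast strain shifted to restrictive glucose medium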); conditions: OD615, 48 h, at 10 µM, stronger effect = higher value
[11] = doxorubicin toxicity protection in MRP-1 cells – H69AR cells, CellTiter-Glo, duplicate, MRP-1 activator project, pilot screen (AID 807;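 active = viability increase at or above a cutoff of the median across tested compounds plus 3 SD, cut at about 8.5% in these data, passing the limit was not always enough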;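 note: compound pretreatment 18-22 h then 72 h combined with doxorubicin; 0% = doxorubicin alone and 100% = vehicle without doxorubicin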); conditions: H69AR viability with doxorubicin, CellTiter-Glo luminescence; at 10 µM; stronger effect = higher value
[12] = viability of HCT116 without oncogenic beta-catenin – human colon tumor cells, pilot screen (AID 823;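 active = cell viability at or below a set limit in both duplicate runs, the limit being the all-compound median minus 4 SD, cut at about 23% in these data, passing the limit was not always enough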;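 note: 0% = wells killed by 20 µM Hyamine and 100% = untreated DMSO cell wells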); conditions: HCT116 beta-catenin knockout viability, CellTiter-Glo, 60 h; at 10 µM; stronger effect = lower value
[13] = viability of PTEN-null HCT116 cells – cell-based, HCT116 clonal line, CellTiter-Glo, pilot screen (AID 824;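 active = viability at or below 27.92% in each of two runs, the all-compound median minus 4 SD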;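 note: 0% = 20 µM Hyamine control and 100% = vehicle cell control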); conditions: HCT116 PTEN-deleted viability, 60 h, at 10 µM, stronger effect = lower value
[14] = RAM pathway blockade in budding yeast – dse1pr::URA3 reporter, 5-FOA selection, pilot screen (AID 869;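 active = inhibition over a set limit, the all-compound mean plus 3 SD, in both replicate runs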;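 note: 0% = DMSO wells with no growth and 100% = 10 µM 1-NA-PP1 with full growth; RAM network block rescues cells from 5-FOA so hits raise OD615 growth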); conditions: S. cerevisiae dse1pr::URA3 5-FOA growth, OD615, 2 d; at 10 µM; stronger effect = higher value; strain carries analog-sensitive mutant Cbk1 kinase
[15] = RAM signaling pathway blockade in yeast – S. cerevisiae, Pdr1DBD-CYC8 efflux-inhibited sensitized strain, primary screen (AID 1298;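 active = RAM network inhibition above 8.4% in each of two replicates, 3 SD over the compound average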;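 note: 0% = DMSO untreated cells without growth and 100% = 10 µM 1-NA-PP1 full growth; higher means more yeast growth rescued from 5-FOA killing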); conditions: S. cerevisiae cbk1-as DSE1-URA3 strain, 5-FOA growth OD615, 2 d; at 50 µM; stronger effect = higher value
[16] = H69AR cells + 2 uM doxorubicin, measured here: viability with 2 uM doxorubicin, stronger effect = lower value
[17] = H69AR cells, compound alone cytotoxicity

O=C(CCCn1c(=O)c2sccc2n(Cc2cc(=O)n3ccccc3n2)c1=O)NCc1ccco1
inactive: Her2 level [2] 126% | viability [3] 82.5% | viability [4] 87.7% | viability [5] 77% | differential viability (reversal) ([6]; H69AR cells + 2 uM doxorubicin) -2.97% | inhibition [7] 3.59% | inhibition [8] -4.33% | growth inhibition [9] -9.24% | growth inhibition [10] -2.77% | viability increase [11] -1.87% | viability [12] 91.3% | viability [13] 99.3% | inhibition [14] -0.225% | RAM network inhibition [15] 0.21%
80%: viability [6, 16]
82.5%: viability [1]
77%: viability [6, 17]

COc1ccc(NC(=O)c2cnc3n(c2=O)CCS3)cc1OC
inactive: Her2 level [2] 106% | viability [3] 112% | viability [4] 88.2% | viability [5] 95.7% | differential viability (reversal) ([6]; H69AR cells + 2 uM doxorubicin) 11.8% | inhibition [7] -3.07% | inhibition [8] -4.59% | growth inhibition [9] -14.6% | growth inhibition [10] -5.98% | viability increase [11] 1.5% | viability [12] 109% | viability [13] 103% | inhibition [14] 2.45% | RAM network inhibition [15] 7.24%
83.9%: viability [6, 16]
112%: viability [1]
95.7%: viability [6, 17]

C(=N\c1c(-c2ccccc2)nc2n1CCS2)/c1ccccc1
inactive: Her2 level [2] 104% | viability [3] 102% | viability [4] 85.9% | viability [5] 100% | differential viability (reversal) ([6]; H69AR cells + 2 uM doxorubicin) 10.5% | inhibition [7] -1.69% | inhibition [8] -6% | growth inhibition [9] 1.59% | growth inhibition [10] 40.4% | viability increase [11] -4.2% | viability [12] 84.8% | viability [13] 90.2% | inhibition [14] 0.675% | RAM network inhibition [15] 6.86%
100%: viability [6, 17]
89.5%: viability [6, 16]
102%: viability [1]

Fc1cccc(Nc2ncnc3c2cnn3-c2ccccc2)c1
83.5%: viability [1]
37.9%: viability [6, 17]
69.5%: viability [6, 16]
inactive: Her2 level [2] 70.5% | viability [3] 83.5% | viability [4] 54.9% | differential viability (reversal) ([6]; H69AR cells + 2 uM doxorubicin) -31.6% | inhibition [7] 2.4% | inhibition [8] -1.67% | growth inhibition [9] -5.18% | growth inhibition [10] -6.66% | viability increase [11] -5.13% | viability [12] 71.5% | viability [13] 70.2% | inhibition [14] 0.315% | RAM network inhibition [15] 0.26%
active: viability [5] 37.9%

Cc1ccc(N(C)C(=O)N2CCN(c3ccccn3)CC2)cc1
inactive: Her2 level [2] 112% | viability [3] 94.5% | viability [4] 109% | viability [5] 98.2% | differential viability (reversal) ([6]; H69AR cells + 2 uM doxorubicin) 7.52% | inhibition [7] 2.27% | inhibition [8] -0.5% | growth inhibition [9] 0.955% | growth inhibition [10] 5.44% | viability increase [11] -1.03% | viability [12] 97.6% | viability [13] 97.1% | inhibition [14] 1.14% | RAM network inhibition [15] -0.55%
98.2%: viability [6, 17]
94.5%: viability [1]
90.7%: viability [6, 16]

CCOC(=O)CN1CC23C=CC(O2)C(C(=O)Nc2ccc(OCC)cc2)C3C1=O (stereo not drawn)
96.4%: viability [6, 17]
inactive: Her2 level [2] 96% | viability [3] 100% | viability [4] 102% | viability [5] 96.4% | differential viability (reversal) ([6]; H69AR cells + 2 uM doxorubicin) 7.16% | inhibition [7] -4.53% | inhibition [8] 0.49% | growth inhibition [9] 17% | growth inhibition [10] 13.4% | viability increase [11] -0.57% | viability [12] 112% | viability [13] 105% | inhibition [14] 2.22% | RAM network inhibition [15] 0.21%
89.2%: viability [6, 16]
100%: viability [1]

Cc1ccc(-n2ncc3c(N4CCCC(C)C4)ncnc32)c(C)c1 (stereo not drawn)
104%: viability [1]
inactive: Her2 level [2] 78.5% | viability [3] 104% | viability [4] 60.2% | viability [5] 61.6% | differential viability (reversal) ([6]; H69AR cells + 2 uM doxorubicin) 38.2% | inhibition [7] -5.07% | inhibition [8] 8% | growth inhibition [9] -2.59% | growth inhibition [10] 10% | viability increase [11] -8.5% | viability [12] 80.5% | viability [13] 80.4% | inhibition [14] 0.12% | RAM network inhibition [15] 2.4%
61.6%: viability [6, 17]
23.4%: viability [6, 16]

c1ccc(C2(Cn3ccc4ccccc43)OCCO2)cc1
inactive: Her2 level [2] 104% | viability [3] 89% | viability [4] 93.7% | viability [5] 94.9% | differential viability (reversal) ([6]; H69AR cells + 2 uM doxorubicin) 7.87% | inhibition [7] -0.78% | inhibition [8] 3.44% | growth inhibition [9] -4.05% | growth inhibition [10] -10.5% | viability increase [11] -3.2% | viability [12] 81.6% | viability [13] 81.8% | inhibition [14] 1.63% | RAM network inhibition [15] 6.65%
87.1%: viability [6, 16]
89%: viability [1]
94.9%: viability [6, 17]

COc1ccc(C(C)N2CC34C=CC(O3)C(C(=O)OCC(C)C)C4C2=O)cc1 (stereo not drawn)
inactive: Her2 level [2] 89.5% | viability [3] 103% | viability [4] 97.2% | viability [5] 85.1% | differential viability (reversal) ([6]; H69AR cells + 2 uM doxorubicin) 3.22% | inhibition [7] -4.27% | inhibition [8] -2.33% | growth inhibition [9] -0.88% | growth inhibition [10] -7.06% | viability increase [11] -2.51% | viability [12] 103% | viability [13] 88.5% | inhibition [14] 1.82% | RAM network inhibition [15] 4.69%
103%: viability [1]
81.9%: viability [6, 16]
85.1%: viability [6, 17]
